Experimental data: the supplement of paper PMC11732987, “Enantioselective OTUD7B fragment discovery through chemoproteomics screening and high-throughput optimisation” (Communications Chemistry, 2025)

Key:
Experiment in all cases: log2 ratio of Biotin-Ahx-Ub-VS probe labelling (fragment/DMSO); higher = less target engagement (more negative = stronger competition), active = hit call of the paper (q ≤ 0.05, log2 ratio ≤ -1)
Conditions in all cases: compound concentration: 200 uM; treatment time: 3 h
USP42 = target: T1, USP42 (UniProt Q9H9J4)
T1 sequence (whole entry): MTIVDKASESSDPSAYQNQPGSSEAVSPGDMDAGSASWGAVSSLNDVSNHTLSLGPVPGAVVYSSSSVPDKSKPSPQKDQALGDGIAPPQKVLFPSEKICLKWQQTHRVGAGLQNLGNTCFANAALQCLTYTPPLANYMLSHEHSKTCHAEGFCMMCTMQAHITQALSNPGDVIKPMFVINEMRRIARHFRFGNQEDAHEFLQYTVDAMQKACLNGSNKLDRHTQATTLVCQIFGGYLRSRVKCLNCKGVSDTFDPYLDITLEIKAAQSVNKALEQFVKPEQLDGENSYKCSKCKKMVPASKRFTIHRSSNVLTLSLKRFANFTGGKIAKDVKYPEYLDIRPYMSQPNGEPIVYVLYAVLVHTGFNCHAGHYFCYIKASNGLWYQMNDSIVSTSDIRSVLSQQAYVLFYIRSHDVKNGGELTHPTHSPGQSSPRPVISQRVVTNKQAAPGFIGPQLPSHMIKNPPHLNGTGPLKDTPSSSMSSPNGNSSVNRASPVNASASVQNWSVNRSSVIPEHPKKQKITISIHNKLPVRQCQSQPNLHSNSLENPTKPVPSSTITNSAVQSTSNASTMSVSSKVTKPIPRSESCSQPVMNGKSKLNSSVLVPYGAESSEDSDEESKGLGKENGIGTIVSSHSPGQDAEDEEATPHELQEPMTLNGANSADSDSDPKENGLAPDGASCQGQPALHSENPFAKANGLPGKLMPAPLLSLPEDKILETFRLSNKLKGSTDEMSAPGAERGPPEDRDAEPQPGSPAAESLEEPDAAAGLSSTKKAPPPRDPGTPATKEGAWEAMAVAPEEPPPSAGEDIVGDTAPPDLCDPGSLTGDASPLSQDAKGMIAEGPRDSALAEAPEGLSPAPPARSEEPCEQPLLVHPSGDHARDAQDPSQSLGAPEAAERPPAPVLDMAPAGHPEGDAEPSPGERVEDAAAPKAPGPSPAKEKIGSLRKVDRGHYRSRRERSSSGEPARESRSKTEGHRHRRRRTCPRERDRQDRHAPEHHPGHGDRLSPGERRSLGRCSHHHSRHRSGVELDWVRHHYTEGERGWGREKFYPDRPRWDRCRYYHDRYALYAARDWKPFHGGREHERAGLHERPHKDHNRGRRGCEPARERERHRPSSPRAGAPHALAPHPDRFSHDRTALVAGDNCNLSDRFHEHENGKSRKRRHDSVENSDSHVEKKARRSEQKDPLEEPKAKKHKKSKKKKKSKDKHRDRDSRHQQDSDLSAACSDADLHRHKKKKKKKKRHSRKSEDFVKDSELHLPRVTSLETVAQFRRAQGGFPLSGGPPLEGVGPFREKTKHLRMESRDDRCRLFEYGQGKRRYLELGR
Method in brief: (§1)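 HEK293T lysate (495 µg per sample, in Tris/CHAPS/IGEPAL buffer with protease inhibitors) was exposed in triplicate for 3 h to fragment at 200 µM or to vehicle, then to Biotin-Ahx-Ub-VS at 0.5 µM final for 1 h. Labelled DUBs were enriched on NeutrAvidin, digested with LysC and trypsin, and analysed by diaPASEF LC-MS/MS. Spectronaut label-free quantities were normalised to the global median, and values are average log2 ratios of fragment over vehicle from an unpaired t-test. Only proteins with ≥2 unique peptides were used.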

USP46 = USP46 (UniProt P62068)
USP46, sequence (P62068 whole entry): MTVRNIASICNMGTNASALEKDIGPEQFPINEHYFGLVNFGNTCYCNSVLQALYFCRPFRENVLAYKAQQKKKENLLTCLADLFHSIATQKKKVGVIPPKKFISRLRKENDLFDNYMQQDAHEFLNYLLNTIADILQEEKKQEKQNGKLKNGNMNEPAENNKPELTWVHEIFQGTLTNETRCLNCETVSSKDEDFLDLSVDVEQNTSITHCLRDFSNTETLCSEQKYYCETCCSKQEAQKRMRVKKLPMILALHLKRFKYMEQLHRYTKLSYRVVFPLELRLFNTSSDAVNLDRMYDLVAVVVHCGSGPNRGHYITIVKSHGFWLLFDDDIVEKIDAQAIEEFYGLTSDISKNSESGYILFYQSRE
Method in brief: as §1

USP47 = target: T2, USP47 (UniProt Q96K76)
T2 sequence (whole entry): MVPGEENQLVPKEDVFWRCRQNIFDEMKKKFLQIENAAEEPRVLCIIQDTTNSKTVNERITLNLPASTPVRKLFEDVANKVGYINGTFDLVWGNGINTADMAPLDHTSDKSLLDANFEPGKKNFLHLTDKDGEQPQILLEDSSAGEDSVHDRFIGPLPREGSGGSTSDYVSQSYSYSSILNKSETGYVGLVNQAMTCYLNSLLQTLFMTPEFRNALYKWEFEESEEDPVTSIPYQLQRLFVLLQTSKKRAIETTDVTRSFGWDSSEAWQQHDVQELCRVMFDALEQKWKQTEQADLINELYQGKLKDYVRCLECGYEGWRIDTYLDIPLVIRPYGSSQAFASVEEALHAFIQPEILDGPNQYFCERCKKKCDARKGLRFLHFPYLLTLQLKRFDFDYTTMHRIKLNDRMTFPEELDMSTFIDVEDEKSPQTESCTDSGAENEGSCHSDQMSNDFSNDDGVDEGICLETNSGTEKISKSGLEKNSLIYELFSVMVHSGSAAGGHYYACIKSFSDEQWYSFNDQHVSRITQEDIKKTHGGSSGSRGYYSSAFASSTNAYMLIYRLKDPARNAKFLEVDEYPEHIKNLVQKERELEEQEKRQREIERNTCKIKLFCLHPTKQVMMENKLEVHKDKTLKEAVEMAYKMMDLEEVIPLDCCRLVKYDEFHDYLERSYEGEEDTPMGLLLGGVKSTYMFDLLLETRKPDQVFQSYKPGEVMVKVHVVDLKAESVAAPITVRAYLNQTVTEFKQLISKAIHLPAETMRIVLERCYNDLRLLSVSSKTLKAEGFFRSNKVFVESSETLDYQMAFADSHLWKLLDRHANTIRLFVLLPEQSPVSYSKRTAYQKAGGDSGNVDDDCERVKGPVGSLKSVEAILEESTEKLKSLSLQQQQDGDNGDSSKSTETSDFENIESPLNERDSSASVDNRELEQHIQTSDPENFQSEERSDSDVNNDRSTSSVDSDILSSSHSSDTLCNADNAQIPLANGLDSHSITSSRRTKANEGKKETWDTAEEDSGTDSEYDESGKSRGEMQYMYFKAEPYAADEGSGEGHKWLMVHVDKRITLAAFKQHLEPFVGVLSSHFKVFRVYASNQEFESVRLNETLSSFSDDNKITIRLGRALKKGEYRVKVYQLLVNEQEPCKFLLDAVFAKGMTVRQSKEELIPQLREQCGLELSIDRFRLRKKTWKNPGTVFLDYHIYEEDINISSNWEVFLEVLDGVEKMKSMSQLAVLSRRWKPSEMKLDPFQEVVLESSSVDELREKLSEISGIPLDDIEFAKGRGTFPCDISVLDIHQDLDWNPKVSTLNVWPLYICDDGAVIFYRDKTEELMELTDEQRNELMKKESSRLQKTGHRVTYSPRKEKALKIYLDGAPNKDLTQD
Method in brief: as §1

USP48 = target: T3, USP48 (UniProt Q86UV5)
T3 sequence (whole entry): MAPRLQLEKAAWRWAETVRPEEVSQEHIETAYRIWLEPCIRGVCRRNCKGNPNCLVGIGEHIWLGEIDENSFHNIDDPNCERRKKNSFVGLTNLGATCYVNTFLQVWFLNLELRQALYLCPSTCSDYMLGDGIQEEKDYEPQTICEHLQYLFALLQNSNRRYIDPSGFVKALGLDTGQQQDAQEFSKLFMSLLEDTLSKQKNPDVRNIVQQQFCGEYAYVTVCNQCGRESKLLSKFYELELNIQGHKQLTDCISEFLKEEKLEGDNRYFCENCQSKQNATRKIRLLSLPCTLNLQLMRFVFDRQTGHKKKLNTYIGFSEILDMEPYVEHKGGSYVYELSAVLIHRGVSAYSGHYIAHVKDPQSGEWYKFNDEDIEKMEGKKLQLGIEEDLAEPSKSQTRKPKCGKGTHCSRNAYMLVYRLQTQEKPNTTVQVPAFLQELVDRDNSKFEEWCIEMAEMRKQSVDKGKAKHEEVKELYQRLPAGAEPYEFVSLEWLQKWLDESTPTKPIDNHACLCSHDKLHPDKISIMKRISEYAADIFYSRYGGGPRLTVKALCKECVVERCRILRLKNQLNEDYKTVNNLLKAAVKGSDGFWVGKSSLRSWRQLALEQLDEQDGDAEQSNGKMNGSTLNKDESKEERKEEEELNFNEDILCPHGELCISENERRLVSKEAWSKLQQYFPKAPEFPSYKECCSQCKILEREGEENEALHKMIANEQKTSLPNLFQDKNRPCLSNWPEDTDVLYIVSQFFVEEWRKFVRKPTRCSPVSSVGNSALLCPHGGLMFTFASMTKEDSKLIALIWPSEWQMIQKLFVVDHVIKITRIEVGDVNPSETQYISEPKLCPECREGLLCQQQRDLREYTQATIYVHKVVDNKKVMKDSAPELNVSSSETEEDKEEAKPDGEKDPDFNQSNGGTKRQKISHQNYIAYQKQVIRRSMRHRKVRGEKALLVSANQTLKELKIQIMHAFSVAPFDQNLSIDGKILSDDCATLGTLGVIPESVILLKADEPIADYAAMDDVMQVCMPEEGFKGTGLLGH
Method in brief: as §1

USP5 = target: T4, USP5 (UniProt P45974)
T4 sequence (whole entry): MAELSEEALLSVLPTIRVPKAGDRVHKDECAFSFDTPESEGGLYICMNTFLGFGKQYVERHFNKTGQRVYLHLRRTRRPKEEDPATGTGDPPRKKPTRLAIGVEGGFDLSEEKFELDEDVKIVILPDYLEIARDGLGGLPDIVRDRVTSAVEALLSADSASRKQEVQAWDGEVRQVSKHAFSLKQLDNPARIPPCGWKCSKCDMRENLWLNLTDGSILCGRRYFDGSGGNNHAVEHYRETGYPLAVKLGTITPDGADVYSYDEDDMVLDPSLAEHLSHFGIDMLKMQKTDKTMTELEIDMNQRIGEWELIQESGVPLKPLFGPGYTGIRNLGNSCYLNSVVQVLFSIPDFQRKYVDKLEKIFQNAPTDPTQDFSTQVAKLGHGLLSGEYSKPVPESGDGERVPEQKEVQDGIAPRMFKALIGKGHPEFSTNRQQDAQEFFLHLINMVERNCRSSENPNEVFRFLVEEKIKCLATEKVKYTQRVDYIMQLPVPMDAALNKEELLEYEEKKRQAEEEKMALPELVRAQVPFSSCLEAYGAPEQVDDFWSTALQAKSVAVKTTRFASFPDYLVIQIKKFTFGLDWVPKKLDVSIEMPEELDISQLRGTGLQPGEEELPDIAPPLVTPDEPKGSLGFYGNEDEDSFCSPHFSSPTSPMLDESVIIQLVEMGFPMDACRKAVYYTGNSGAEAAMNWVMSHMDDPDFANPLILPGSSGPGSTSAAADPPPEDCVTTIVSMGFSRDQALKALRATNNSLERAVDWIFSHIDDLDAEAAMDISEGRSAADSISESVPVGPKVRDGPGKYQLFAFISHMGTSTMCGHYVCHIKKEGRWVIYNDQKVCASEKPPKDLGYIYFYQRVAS
Method in brief: as §1

USP54 = USP54 (UniProt Q70EL1)
Method in brief: as §1

USP7 = USP7 (UniProt Q93009)
USP7, sequence (Q93009 whole entry, looked up): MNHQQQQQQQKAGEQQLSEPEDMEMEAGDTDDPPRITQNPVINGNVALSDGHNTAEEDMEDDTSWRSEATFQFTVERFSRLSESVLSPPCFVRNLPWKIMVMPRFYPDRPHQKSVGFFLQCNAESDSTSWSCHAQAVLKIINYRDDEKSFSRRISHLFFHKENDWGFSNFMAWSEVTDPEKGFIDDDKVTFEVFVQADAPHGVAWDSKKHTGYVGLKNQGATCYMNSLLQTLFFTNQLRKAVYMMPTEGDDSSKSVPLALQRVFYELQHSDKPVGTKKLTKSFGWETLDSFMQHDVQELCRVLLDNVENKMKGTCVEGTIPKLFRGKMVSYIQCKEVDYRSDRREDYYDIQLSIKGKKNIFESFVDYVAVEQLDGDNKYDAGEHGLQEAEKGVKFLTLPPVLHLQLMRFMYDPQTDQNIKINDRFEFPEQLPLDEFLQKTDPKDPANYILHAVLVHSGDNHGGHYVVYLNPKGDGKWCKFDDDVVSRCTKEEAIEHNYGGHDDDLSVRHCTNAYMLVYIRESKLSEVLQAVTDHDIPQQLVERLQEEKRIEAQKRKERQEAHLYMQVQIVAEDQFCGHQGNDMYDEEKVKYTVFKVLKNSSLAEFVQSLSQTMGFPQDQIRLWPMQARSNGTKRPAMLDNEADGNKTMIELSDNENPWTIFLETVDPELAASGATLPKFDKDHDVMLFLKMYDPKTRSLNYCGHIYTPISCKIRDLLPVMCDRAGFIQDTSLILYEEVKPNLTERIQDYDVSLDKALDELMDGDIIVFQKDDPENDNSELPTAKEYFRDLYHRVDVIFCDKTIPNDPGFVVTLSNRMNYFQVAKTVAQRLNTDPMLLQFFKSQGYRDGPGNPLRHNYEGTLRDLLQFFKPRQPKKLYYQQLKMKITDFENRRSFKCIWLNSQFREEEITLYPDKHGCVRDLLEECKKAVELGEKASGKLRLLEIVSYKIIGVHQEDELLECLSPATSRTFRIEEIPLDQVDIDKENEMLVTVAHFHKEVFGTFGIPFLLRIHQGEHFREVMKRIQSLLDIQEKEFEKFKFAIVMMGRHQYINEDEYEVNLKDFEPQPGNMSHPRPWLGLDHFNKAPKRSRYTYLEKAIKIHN
Method in brief: as §1

USP8 = target: T5, USP8 (UniProt P40818)
T5 sequence (whole entry): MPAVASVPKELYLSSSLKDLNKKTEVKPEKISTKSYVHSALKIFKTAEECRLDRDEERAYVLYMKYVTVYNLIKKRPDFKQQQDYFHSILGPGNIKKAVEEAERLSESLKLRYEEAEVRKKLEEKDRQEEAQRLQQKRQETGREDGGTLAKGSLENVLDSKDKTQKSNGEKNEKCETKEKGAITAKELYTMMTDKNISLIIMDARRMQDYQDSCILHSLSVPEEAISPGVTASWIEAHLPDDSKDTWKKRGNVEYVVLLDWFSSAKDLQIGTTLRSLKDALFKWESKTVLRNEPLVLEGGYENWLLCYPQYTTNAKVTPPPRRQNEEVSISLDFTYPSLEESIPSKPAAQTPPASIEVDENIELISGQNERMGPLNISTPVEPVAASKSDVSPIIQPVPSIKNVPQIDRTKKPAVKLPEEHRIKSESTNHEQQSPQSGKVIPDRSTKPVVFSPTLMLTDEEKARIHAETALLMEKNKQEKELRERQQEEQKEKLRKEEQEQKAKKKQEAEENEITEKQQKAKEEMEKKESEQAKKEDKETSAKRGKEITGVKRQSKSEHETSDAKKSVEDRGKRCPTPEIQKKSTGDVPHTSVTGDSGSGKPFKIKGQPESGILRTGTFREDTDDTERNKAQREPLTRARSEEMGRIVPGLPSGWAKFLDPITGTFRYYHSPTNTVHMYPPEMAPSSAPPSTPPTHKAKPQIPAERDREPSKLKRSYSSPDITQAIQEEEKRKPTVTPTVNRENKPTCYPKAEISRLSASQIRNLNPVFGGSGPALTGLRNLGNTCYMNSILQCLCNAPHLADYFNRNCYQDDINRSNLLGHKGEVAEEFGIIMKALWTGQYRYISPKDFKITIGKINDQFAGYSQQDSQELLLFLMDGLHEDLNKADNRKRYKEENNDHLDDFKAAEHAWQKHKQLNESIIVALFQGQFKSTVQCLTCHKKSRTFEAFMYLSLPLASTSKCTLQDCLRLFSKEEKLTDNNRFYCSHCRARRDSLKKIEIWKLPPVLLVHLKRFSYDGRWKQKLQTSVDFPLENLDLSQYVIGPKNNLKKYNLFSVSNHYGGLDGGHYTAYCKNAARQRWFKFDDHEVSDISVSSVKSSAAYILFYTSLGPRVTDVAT
Method in brief: as §1

USP9X = USP9X (UniProt Q93008)
USP9X, sequence (Q93008 whole entry): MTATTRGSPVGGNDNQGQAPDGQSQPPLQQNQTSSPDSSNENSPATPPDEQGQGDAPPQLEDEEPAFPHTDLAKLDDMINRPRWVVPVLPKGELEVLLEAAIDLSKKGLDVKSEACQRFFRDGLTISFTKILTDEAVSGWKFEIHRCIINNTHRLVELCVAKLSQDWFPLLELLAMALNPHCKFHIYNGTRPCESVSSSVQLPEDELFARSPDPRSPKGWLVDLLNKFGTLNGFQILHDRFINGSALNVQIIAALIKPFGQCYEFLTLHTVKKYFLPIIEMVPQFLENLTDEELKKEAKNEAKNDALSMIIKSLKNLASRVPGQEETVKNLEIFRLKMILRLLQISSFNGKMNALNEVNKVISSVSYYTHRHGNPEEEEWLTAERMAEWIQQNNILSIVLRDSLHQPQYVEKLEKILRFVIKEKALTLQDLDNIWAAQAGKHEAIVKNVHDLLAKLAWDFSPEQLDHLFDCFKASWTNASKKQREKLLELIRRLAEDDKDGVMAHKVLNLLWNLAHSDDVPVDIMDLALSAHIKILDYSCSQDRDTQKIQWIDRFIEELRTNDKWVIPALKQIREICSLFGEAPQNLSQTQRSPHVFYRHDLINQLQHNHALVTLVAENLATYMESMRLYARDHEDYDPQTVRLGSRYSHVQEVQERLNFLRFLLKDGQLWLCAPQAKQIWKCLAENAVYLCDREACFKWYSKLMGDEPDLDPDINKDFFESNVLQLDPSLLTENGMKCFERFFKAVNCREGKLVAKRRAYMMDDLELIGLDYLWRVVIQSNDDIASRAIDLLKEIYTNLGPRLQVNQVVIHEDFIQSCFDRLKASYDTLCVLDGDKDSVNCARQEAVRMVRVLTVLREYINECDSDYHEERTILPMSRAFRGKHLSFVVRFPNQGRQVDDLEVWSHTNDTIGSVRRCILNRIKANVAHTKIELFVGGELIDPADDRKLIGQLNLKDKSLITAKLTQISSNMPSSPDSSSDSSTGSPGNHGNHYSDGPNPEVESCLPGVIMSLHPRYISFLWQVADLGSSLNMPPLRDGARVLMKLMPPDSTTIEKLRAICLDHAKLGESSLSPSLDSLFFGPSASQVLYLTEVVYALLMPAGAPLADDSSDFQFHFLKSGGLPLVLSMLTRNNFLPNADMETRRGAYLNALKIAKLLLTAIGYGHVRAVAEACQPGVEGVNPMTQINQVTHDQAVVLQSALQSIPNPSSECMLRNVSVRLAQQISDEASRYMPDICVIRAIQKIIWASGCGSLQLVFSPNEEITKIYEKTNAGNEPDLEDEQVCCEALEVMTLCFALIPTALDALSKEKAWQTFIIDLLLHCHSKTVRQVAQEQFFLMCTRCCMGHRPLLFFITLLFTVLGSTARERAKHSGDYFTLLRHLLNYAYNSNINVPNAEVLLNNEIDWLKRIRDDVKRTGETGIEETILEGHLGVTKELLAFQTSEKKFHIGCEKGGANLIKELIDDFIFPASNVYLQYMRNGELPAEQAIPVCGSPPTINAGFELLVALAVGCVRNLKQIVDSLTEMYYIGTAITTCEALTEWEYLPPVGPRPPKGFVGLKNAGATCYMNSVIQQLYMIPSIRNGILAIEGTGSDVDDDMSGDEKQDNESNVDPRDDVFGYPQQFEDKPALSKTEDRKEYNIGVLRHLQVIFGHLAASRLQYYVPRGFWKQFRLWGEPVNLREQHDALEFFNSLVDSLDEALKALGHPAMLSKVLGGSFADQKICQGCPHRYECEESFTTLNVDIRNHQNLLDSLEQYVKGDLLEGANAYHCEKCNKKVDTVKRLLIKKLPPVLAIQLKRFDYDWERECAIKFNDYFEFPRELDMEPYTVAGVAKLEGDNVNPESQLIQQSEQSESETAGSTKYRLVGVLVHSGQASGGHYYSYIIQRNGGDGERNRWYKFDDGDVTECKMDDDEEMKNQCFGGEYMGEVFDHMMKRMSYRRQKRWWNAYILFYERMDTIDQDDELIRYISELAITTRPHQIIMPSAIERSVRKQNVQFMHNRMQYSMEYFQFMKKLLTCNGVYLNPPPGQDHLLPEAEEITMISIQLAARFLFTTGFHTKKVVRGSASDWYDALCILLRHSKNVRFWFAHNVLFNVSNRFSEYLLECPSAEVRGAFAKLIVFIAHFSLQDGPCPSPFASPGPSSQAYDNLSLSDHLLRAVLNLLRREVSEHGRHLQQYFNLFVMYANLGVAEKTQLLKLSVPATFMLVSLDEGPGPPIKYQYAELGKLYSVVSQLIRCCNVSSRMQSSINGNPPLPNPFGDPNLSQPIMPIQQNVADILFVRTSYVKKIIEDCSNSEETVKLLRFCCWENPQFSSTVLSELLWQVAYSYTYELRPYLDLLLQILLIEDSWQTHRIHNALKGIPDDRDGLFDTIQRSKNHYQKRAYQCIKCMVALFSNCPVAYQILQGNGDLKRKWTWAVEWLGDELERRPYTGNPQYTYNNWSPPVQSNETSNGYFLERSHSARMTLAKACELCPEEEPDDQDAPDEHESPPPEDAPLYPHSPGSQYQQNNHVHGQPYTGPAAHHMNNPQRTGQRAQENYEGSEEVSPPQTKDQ
Method in brief: as §1

UniProt O00487 = target: UniProt O00487
UniProt O00487, sequence (O00487 whole entry): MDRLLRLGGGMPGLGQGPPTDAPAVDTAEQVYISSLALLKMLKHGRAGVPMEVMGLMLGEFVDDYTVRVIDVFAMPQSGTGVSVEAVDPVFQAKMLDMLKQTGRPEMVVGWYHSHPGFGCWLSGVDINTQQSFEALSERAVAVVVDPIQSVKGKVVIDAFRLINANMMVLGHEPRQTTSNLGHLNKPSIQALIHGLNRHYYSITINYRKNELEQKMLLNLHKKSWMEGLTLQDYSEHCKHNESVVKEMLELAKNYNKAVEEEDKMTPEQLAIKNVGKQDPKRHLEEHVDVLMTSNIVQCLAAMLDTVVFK
Method in brief: as §1

Measured: log2 ratio of Biotin-Ahx-Ub-VS probe labelling

O=C(CCl)NCc1noc(C2CC2)n1
inactive: USP42 -0.112 | USP46 -0.0864 | USP47 -0.0714 | USP48 -0.135 | USP5 -0.183 | USP54 1.02 | USP7 -0.262 | USP8 -0.421 | USP9X -0.268 | UniProt O00487 -0.16

O=C(CCl)NCc1ccc(Cl)cc1
inactive: USP42 0.175 | USP46 -0.0156 | USP47 -0.0592 | USP48 0.107 | USP5 -0.0207 | USP54 -0.625 | USP7 -0.206 | USP8 0.105 | USP9X 0.00725 | UniProt O00487 -0.0216

CN(C)C(=O)c1ccc(CNC(=O)CCl)cc1
inactive: USP42 -0.0843 | USP46 0.181 | USP47 0.119 | USP48 0.0435 | USP5 0.373 | USP54 0.152 | USP7 0.103 | USP8 -0.341 | USP9X 0.002 | UniProt O00487 -0.101

O=C(CCl)Nc1ccc(Cl)c(F)c1
inactive: USP42 -0.0407 | USP46 -0.231 | USP47 -0.798 | USP48 -0.731 | USP5 -0.223 | USP54 -0.268 | USP7 -0.646 | USP8 -0.207 | USP9X -0.282 | UniProt O00487 -0.0232
